Measurements reported in ChEMBL document CHEMBL3988442, “University of Dundee, Small-Polar-MMV Screening Library” (2021).
For some assays here: Potency and affinity values are given separately.

Assays:
Design in all cases: scale not given: direction of the effect not stated beside the values
[1] = target: Protein translocase subunit SecA (Escherichia coli (strain K12)) (UniProt P10408); assay: Assay to Identify E. coli SecA ATPase Inhibitors; type: functional; conditions: 30 µM
[2] = target: T1, Ubiquitin-activating enzyme e1, putative (Leishmania donovani (strain BPK282A1)) (UniProt E9BSI1); assay: Leishmania donovani Ubiquitin Activating Enzyme (LdE1); type: functional; conditions: 30 µM
T1 sequence (whole entry): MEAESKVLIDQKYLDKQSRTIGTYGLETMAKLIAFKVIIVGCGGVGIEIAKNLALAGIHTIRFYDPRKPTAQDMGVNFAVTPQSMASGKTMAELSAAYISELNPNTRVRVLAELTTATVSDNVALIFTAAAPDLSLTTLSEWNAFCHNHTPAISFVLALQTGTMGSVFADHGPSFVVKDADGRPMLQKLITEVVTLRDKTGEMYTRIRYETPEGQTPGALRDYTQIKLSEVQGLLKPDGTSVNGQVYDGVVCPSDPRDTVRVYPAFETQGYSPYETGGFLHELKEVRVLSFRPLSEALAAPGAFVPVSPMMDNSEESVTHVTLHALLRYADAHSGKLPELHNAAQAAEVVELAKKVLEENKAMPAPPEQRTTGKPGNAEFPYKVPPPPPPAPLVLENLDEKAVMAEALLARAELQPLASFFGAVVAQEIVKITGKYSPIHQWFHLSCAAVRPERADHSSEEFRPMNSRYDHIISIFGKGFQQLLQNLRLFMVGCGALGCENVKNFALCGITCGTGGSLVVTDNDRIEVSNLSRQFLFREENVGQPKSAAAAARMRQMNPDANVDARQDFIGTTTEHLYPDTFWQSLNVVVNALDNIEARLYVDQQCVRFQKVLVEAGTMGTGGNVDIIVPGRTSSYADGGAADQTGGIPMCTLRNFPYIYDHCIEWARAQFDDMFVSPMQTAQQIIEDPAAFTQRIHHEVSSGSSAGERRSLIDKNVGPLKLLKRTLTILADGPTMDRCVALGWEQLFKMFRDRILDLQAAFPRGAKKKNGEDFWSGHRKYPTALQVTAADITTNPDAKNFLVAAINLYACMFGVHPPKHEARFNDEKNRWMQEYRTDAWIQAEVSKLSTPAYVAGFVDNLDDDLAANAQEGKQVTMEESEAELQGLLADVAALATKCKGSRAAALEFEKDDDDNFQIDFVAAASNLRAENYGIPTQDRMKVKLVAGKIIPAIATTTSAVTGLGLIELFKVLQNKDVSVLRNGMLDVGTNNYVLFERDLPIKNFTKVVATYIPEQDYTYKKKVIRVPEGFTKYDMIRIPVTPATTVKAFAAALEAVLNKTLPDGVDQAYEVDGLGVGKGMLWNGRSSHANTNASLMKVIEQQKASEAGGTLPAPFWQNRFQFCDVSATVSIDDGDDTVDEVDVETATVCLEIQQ

[3] = target: AMP-activated protein kinase, AMPK (Homo sapiens) (UniProt P54646+O43741+P54619+Q9UGJ0+Q9Y478+Q13131+Q9UGI9); assay: AMP-dependent Kinase enzyme assay. An in vitro enzyme assay that detects ADP turnover that is directly proportional to AMPK activity. This uses naive AMPK that is activated during the assay with MK-8722; type: functional; conditions: 30 µM
[4] = target: Sialic acid-binding Ig-like lectin 9 (Homo sapiens) (UniProt Q9Y336); assay: Hs-Siglec9 ALPHAscreen SOP 20170721; conditions: 10 µM
Sequence of Sialic acid-binding Ig-like lectin 9 (Homo sapiens) (Q9Y336 whole entry): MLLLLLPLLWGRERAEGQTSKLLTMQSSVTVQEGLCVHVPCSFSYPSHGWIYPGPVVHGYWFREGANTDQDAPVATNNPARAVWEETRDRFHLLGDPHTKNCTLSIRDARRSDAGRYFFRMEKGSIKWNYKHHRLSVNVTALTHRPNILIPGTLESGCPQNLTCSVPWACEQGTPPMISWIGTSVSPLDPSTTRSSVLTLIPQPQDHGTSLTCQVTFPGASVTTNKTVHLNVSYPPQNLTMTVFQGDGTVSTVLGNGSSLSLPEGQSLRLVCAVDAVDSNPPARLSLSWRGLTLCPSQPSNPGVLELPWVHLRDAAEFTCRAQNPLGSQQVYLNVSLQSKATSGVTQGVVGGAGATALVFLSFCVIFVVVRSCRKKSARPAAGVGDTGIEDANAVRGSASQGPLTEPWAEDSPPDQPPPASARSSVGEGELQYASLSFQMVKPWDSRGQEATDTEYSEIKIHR

[5] = system: Trypanosoma cruzi; assay: Trypanosoma cruzi phosphomannomutase and mannose-1-phosphate guanylyltransferase assay; type: functional; conditions: 10 µM
[6] = target: T2, Arginase-2, mitochondrial (Homo sapiens) (UniProt P78540); assay: in vitro enzyme assay to detect the production of urea directly proportional to the activity of Arginase II; type: functional; conditions: 33.3 µM; note: in the data most compounds retested in dose-response had high values
T2 sequence (whole entry): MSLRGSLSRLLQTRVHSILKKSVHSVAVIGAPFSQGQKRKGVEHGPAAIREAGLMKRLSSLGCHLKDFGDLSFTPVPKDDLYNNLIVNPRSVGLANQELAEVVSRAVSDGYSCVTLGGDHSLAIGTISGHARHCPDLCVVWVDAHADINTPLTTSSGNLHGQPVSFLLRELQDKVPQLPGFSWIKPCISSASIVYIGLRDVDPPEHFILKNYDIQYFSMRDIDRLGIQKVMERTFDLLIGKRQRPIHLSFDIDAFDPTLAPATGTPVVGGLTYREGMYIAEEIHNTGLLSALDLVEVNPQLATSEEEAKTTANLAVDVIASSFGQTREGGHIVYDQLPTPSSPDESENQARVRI

[7] = target: T3, Proteasome subunit beta (Trypanosoma cruzi) (UniProt O96673); assay: Trypanosoma cruzi proteasome chymotrypsin-like activity (TcProtChymo) assay.; note: in the data most compounds retested in dose-response had high values; type: functional; conditions: 9.37 µM
T3 sequence (whole entry): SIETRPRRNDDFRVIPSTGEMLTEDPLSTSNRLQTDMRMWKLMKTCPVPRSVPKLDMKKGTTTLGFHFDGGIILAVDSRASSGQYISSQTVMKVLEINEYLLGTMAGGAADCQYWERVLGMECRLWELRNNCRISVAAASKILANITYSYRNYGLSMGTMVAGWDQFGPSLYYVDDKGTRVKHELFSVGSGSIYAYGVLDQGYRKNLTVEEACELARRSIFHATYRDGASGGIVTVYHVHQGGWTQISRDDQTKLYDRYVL

[8] = species on record: Homo sapiens; assay: To identify inhibition of the IFN signalling (Jak-Stat) pathway via expression of an eGFP reporter gene under the control of an IFN-stimulated response element (ISRE) containing MxA promoter.; type: functional; conditions: 30 µM
[9] = target: T4, Tyrosyl-tRNA synthetase, putative (Trypanosoma cruzi (strain CL Brener)) (UniProt Q4DSP6); assay: Trypanosoma cruzi tyrosyl tRNA synthetase (TcYRS) _High Tyrosine SOP; type: functional; conditions: 30 µM; note: in the data most compounds retested in dose-response had high values
T4 sequence (whole entry): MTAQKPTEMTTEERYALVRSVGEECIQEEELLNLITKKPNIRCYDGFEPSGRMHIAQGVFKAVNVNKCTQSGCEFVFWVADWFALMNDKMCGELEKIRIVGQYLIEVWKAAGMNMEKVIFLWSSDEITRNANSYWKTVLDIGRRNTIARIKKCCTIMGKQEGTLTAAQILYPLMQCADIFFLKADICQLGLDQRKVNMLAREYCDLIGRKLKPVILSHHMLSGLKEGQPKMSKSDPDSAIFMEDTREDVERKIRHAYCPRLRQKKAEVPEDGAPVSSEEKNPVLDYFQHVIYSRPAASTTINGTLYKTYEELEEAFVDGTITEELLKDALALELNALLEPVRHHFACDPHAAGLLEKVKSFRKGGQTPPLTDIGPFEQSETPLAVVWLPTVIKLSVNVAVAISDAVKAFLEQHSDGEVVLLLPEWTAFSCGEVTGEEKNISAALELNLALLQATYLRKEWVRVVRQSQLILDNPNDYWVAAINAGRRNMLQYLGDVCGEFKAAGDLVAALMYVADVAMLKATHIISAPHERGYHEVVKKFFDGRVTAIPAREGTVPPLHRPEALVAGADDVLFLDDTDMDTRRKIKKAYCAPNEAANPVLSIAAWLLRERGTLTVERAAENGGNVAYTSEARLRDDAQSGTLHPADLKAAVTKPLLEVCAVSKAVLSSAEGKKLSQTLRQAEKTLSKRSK

[10] = target: T4, Tyrosyl-tRNA synthetase, putative (Trypanosoma cruzi (strain CL Brener)); assay: Trypanosoma cruzi tyrosyl tRNA synthetase (TcYRS) SOP; type: functional; conditions: 30 µM
[11] = target: Chromo domain-containing protein 1 (Saccharomyces cerevisiae (strain ATCC 204508 / S288c) (Baker's yeast)) (UniProt P32657); assay: ScCHD-1 Enzyme Inhibition Assay; type: functional; conditions: 30 µM; note: in the data most compounds retested in dose-response had high values
Sequence of Chromo domain-containing protein 1 (Saccharomyces cerevisiae (strain ATCC 204508 / S288c) (Baker's yeast)) (P32657 whole entry, the tested form may be a part): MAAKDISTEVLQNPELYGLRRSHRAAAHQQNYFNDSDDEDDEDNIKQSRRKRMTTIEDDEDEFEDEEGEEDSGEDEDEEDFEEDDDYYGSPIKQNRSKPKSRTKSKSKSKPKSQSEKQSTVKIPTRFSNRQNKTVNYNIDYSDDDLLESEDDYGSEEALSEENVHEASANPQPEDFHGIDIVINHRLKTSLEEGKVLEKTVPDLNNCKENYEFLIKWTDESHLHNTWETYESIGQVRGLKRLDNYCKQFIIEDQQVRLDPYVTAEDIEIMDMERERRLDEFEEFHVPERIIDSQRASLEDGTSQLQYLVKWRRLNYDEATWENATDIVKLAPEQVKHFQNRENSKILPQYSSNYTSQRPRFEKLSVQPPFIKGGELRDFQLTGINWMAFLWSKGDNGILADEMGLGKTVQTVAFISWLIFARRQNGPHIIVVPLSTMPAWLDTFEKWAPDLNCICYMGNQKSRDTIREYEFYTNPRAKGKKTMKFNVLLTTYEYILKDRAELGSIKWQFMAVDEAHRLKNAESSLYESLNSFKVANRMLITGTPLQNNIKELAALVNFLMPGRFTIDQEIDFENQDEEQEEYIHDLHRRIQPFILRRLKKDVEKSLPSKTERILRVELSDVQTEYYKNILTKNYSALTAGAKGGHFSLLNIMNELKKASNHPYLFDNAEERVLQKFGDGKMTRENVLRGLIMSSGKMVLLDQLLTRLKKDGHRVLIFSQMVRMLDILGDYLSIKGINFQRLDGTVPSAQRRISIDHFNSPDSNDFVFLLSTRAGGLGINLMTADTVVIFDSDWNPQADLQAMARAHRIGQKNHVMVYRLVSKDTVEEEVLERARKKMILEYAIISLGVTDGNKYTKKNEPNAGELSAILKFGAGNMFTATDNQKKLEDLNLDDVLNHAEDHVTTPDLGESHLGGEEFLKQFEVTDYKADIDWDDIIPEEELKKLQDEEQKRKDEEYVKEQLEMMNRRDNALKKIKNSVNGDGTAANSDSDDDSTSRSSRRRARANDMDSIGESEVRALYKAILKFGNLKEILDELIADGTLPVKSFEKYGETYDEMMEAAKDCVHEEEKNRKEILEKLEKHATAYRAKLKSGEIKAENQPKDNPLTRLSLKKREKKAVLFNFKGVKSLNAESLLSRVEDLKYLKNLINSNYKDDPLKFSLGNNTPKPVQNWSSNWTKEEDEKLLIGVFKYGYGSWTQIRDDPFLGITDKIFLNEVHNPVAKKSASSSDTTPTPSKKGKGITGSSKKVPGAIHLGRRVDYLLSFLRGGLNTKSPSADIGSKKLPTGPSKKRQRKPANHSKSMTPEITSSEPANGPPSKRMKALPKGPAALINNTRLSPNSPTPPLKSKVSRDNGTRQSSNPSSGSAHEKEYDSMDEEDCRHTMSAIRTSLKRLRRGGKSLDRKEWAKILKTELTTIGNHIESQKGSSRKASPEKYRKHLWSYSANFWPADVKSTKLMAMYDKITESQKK

Sequence of Protein translocase subunit SecA (Escherichia coli (strain K12)) (P10408 whole entry): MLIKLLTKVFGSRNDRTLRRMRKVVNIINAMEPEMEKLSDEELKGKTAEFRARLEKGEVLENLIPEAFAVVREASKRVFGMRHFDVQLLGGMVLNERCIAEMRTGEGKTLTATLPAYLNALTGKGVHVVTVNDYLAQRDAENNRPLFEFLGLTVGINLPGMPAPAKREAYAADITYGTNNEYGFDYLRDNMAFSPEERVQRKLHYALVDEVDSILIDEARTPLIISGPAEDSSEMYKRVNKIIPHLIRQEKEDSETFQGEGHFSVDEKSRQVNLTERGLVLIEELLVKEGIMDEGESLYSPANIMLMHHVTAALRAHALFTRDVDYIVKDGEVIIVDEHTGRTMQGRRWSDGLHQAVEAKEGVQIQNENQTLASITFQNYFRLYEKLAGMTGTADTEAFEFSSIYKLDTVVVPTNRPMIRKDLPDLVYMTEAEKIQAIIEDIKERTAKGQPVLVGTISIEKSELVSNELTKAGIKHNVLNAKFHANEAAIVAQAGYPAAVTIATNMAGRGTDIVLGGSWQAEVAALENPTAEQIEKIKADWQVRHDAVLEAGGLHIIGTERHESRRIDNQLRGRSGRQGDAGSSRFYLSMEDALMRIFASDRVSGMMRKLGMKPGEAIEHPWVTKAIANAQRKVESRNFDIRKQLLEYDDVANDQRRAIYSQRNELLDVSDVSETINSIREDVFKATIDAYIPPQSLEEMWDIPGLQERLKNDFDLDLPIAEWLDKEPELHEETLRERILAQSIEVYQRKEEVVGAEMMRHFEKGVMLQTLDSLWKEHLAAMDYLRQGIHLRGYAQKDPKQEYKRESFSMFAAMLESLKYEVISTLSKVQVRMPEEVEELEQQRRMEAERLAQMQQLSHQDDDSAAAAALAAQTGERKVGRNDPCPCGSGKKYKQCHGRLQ

Row | Compound | Percent Effect [1] | Percent Effect [2] | Percent Effect [3] | Percent Effect [4] | Percent Effect [5] | Percent Effect [6] | Percent Effect [7] | Percent Effect [8] | Percent Effect [9] | Percent Effect [10] | Percent Effect [11]
1 | CC(C)n1c(C2CCCN(CCS(C)(=O)=O)C2)nc2ccccc21 (configuration not stated) | -2.02% | 8.11% | 1.95% | -0.0156% | 0.586% | 13.8% | 7.69% | -5.65% | 5.94% | 8.54% | -2.93%
2 | O=C([C@H]1CN(CCc2ccccc2)C[C@H]2OCC[C@@H]12)N1CCCO1 | -5.74% | 18.7% | -7.7% | -0.861% | 6.37% | -46.1% | 11.6% | 4.24% | 2.08% | 15% | -7.28%
3 | CC(C)Nc1ncnc2c1CCN(C(=O)Cc1ccccn1)CC2 | -6.13% | 1.33% | -12.1% | -2.69% | -6.48% | -10.4% | 10.3% | -12.6% | -2.12% | -2.56% | -11%
4 | Cc1ccc(OCCNC(=O)C(C)n2cncn2)cc1 (configuration not stated) | -1.61% | 15.2% | 7.61% | -6.9% | -9.91% | 0.38% | 11.1% | 35.3% | -1.48% | 3.8% | -3.56%
5 | Cc1nc(CCCNC(=O)C2CC(=O)N(C3CC3)C2)sc1C (configuration not stated) | 6.83% | 16.4% | -10.9% | 5.44% | 1.59% | -10.8% | 16.9% | 25.5% | 8.33% | 28.4% | 2.71%
6 | Cc1ccc(C(CNCc2cnn(C(C)C)c2)N2CCOCC2)s1 (configuration not stated) | -3.15% | -2.7% | -0.219% | -2.96% | -0.391% | -2.5% | 11.1% | -8.39% | 4.95% | 1.22% | -6.03%
7 | NC(=O)C1(Cc2ccccc2-c2ccccc2)CCCN(CC2CC2)C1 (configuration not stated) | -0.127% | 0% | 8.02% | 1.63% | 3.15% | 0.233% | 5.2% | -4.55% | 2.13% | 3.85% | -2.97%
8 | Cc1ccccc1CS(=O)(=O)CC(=O)NCc1ccccc1F | -3.68% | 7.89% | 11.2% | 7.68% | 0.292% | 3.55% | 10.6% | 31% | 4.25% | 13% | -2.75%
9 | Cc1csc(N2CCN(C(=O)Cc3ccc(C)s3)CC2)n1 | -4.68% | 10.8% | -9.36% | 4.82% | -6.89% | -5.61% | 25.2% | 15.8% | 12.3% | 11.1% | 1.36%
10 | COc1cc2cc(C(=O)O)n(C)c2c(OC)c1OC | 2.1% | -9.33% | 13.7% | 8.78% | -4.71% | -5.46% | 13.9% | 1.84% | -3.17% | -5.13% | -10%
11 | CCn1cnnc1C1CCN(C(=O)c2ccc(C(=O)OC)s2)CC1 | -6.84% | 10.4% | 4.62% | 9.21% | -4.87% | -0.356% | 7.43% | -6.83% | 4.85% | 12.2% | -5.74%
12 | O=C(CCc1cc2n(n1)CCCN(C(=O)c1ccccn1)C2)NC1CC1 | -2.88% | 4.17% | -1.28% | 15.3% | 4.76% | 21.2% | 7.89% | -15.2% | 4.21% | 5.13% | -4.34%
13 | O=S(=O)(N1CCCCC1)N1CCc2nc(C3CCNCC3)ncc2C1 | -2.16% | -4.05% | 0.892% | 4.08% | -1.78% | -3.94% | 12.8% | 5.01% | 3.23% | 1.3% | -20.6%
14 | Cc1cc(C)c(CNC(=O)C2CCCN(c3cnccn3)C2)c(=O)[nH]1 (configuration not stated) | -3.46% | 10.5% | -6.83% | 10.1% | -4.13% | -1.53% | 11.5% | -8.19% | -0.49% | -12.2% | -5.39%
15 | C1CC1c1nsc(N2CCN(C3CC3)CC2)n1 | -5.35% | 13.7% | 2.89% | 8.66% | 5.49% | 13.2% | 13.3% | 12.3% | 6.45% | 15% | -6.12%
16 | CCN(CC)c1ccc(NS(=O)(=O)c2cnn(C)c2)cn1 | -1.96% | 16.4% | -5.27% | 6.69% | 8.33% | -6.39% | 8.48% | 0.142% | 6.25% | 13.6% | -5.08%
17 | Cn1cccc1CNC(=O)N(CCO)C1CCCc2ccccc21 (configuration not stated) | -4.61% | -5.26% | -1.52% | 0.538% | 3.8% | -14.2% | 2.01% | 1.76% | 2.13% | 0% | -9.55%
18 | CCOC(=O)CCC(=O)N1CCC(Oc2ccc(C(F)(F)F)cn2)CC1 | -1.66% | 7.79% | 4.3% | 13.1% | -6.41% | -1.94% | 14.1% | 20.3% | 3.17% | 11.5% | -5.92%
19 | COCC(=O)N1CCCC1c1ccnc(Nc2cnccn2)n1 (configuration not stated) | -3.17% | 12.2% | 9.2% | 8.04% | -0.395% | 0.232% | 10.3% | -10.9% | 12.9% | 22.1% | -7.89%
20 | Cc1noc(C(C)C)c1C(=O)NCc1cccc(N(C)C)c1 | -7.07% | 18.2% | -6.12% | -1.43% | -6.74% | -2.49% | 8.28% | 33% | 4.85% | 9.76% | -8%
21 | c1ccc(-n2nnnc2CN2CCCC(Cn3cncn3)C2)cc1 (configuration not stated) | -1.71% | 6.33% | 5.51% | 4.14% | -5.03% | 0.645% | 9.61% | 4.63% | 3.12% | 10.1% | -17.9%
22 | Cc1ccc(CCNC(=O)N2CCCC(Cc3nccn3C)C2)cn1 (configuration not stated) | -5.16% | 0% | -1.4% | 2.27% | 4.49% | -2.5% | 9.89% | 16.9% | 7.92% | 13.4% | -0.907%
